{"source": "paper PMC4552634", "about": "“A New Set of Chemical Starting Points with Plasmodium falciparum Transmission-Blocking Potential for Antimalarial Drug Discovery” (PLoS ONE, 2015)", "note": "The whole screen tested about 13,000 compounds, of which about 3,200 (25%) showed an effect of 50% or more. Some of the results follow.", "data": [{"tested_on": "P. falciparum stage V gametocytes", "set-up": "BacTiter-Glo ATP luminescence viability of purified stage V gametocytes in 384-well plates, per cent inhibition versus DMSO", "settings": "48 h, 5 µM; inhibitor", "units": {"% Inhibition": "%"}, "values": [{"smiles": "Cc1nc(-c2cccc(Nc3ccnc4cc(-c5nccs5)ccc34)c2)no1", "note": "[TCMDC-138334]", "% Inhibition": 113.3}, {"smiles": "O=C(NCCCNc1ccnc2cc(Cl)ccc12)c1ccccc1F", "note": "[TCMDC-125231]", "% Inhibition": 46.84}, {"smiles": "NC(N)=NN=Cc1c2ccccc2c(Cl)c2cc(Cl)ccc12", "note": "[TCMDC-137903]", "% Inhibition": 96.19}, {"smiles": "O=C(Nc1cccc(C(F)(F)F)c1)c1ccc(S(=O)(=O)NCC2CCCN(CC3CCCCC3)C2)cc1", "note": "(stereo not drawn) [TCMDC-132777]", "% Inhibition": 92.44}, {"smiles": "O=[N+]([O-])c1ccc2nccnc2c1", "note": "[TCMDC-123943]", "% Inhibition": 28.42}, {"smiles": "O=C(NCCCCN1CCC(C(c2ccccc2)c2ccccc2)CC1)c1ccc(NC(=O)c2ccc(Cl)cc2)cc1", "note": "[TCMDC-138332]", "% Inhibition": -3.792}, {"smiles": "COc1ccccc1CCNC(=O)c1cnc(N2CCN(c3ccncc3)CC2)c(Cl)c1", "note": "[TCMDC-134595]", "% Inhibition": 89.83}, {"smiles": "c1ccc(CN2CCC(NCc3ccc(-c4ccc(CNCc5cccnc5)cn4)cc3)CC2)cc1", "note": "[TCMDC-141613]", "% Inhibition": -15.37}, {"smiles": "Cc1onc(-c2c(F)cccc2Cl)c1C(=O)Nc1ccccc1I", "note": "[TCMDC-125644]", "% Inhibition": -7.209}, {"smiles": "N#Cc1ccc2c(c1)CCN(CCC1CCC(NC(=O)c3cc4ccc(Cl)cc4[nH]3)CC1)C2", "note": "(stereo not drawn) [TCMDC-139194]", "% Inhibition": -33.95}, {"smiles": "CNS(=O)(=O)Cc1ccc(Nc2nccc(Nc3cccc4c3cnn4C(=O)Nc3ccccc3)n2)cc1", "note": "[TCMDC-136315]", "% Inhibition": 19.26}, {"smiles": "Cc1ccc(NC(=O)Nc2ccc(Cl)c(C(F)(F)F)c2)cc1-c1ccc(C(=O)NCCN2CCOCC2)cc1", "note": "[TCMDC-133589]", "% Inhibition": 4.722}, {"smiles": "O=C(/C=C/c1ccc(Cl)c(Cl)c1)NCCC1CCC(N2CCC(c3c[nH]c4ccc(O)cc34)CC2)CC1", "note": "(stereo not drawn) [TCMDC-139824]", "% Inhibition": -86.05}, {"smiles": "CCOC(=O)c1cc(C(=O)NCCCCN2CCC(c3cn(C)c4ccccc34)CC2)ccc1-c1ccc(C(F)(F)F)cc1", "note": "[TCMDC-138751]", "% Inhibition": 1.206}, {"smiles": "O=C(Nc1ccc(OC2CCN(Cc3ccc(F)cc3)C2)c(Cl)c1)c1ccccc1", "note": "(stereo not drawn) [TCMDC-133762]", "% Inhibition": 42.11}, {"smiles": "COc1ccc(C2CCN(CCCNC(=O)c3ccc(NC(=O)c4ccc(Cl)cc4)cc3)CC2)c(OC)c1", "note": "[TCMDC-138288]", "% Inhibition": 4.031}, {"smiles": "O=C(NCc1ccccn1)C(c1cc2ccccc2o1)N1CCN(C(c2ccccc2)c2ccccc2)CC1", "note": "(stereo not drawn) [TCMDC-141024]", "% Inhibition": 9.637}, {"smiles": "O=C(/C=C/c1ccc(Cl)c(Cl)c1)NCCCCCN1CC[C@H](NC(=O)/C=C/c2ccccc2)C1", "note": "[TCMDC-139561]", "% Inhibition": -7.699}, {"smiles": "Oc1ccc2[nH]cc(C3CCN(CCCCCCCCCN4CCC(c5c[nH]c6ccc(O)cc56)CC4)CC3)c2c1", "note": "[TCMDC-139003]", "% Inhibition": 74.24}, {"smiles": "Oc1ccc2[nH]c(-c3cccc(F)c3)nc2c1CN1CCC(N2CCCC2)CC1", "note": "[TCMDC-136357]", "% Inhibition": -60.35}, {"smiles": "NC(=O)c1cccc(C(=O)Nc2ccc(-c3cccc(-c4nc5ccc(F)cc5[nH]4)c3)cc2)c1", "note": "[TCMDC-132196]", "% Inhibition": -0.7681}, {"smiles": "Cc1noc(C)c1-c1cccc(CNCc2cccc(-c3ccc(-c4nc5ccccc5[nH]4)s3)c2)c1.O=C(O)C(F)(F)F", "note": "[TCMDC-133048]", "% Inhibition": 14.32}, {"smiles": "O=C(Nc1ccccc1)OCCOc1ccc(CC2SC(=O)NC2=O)cc1", "note": "(stereo not drawn) [TCMDC-131642]", "% Inhibition": 13.3}, {"smiles": "Cc1c(C(=O)N2CCCC(C(F)(F)F)C2)sc2cccc(F)c12", "note": "(stereo not drawn) [TCMDC-124598]", "% Inhibition": 6.461}, {"smiles": "FC(F)(F)c1ccc2[nH]c(-c3ccc(-c4ccc(CNCC5CCCO5)cc4)s3)nc2c1.O=C(O)C(F)(F)F", "note": "(stereo not drawn) [TCMDC-133092]", "% Inhibition": -19.94}, {"smiles": "O=C(O)C(F)(F)F.OCC1CCN(Cc2ccc(-c3ccc(-c4nc5cc(C(F)(F)F)ccc5[nH]4)s3)cc2)CC1", "note": "[TCMDC-133120]", "% Inhibition": 54.7}, {"smiles": "Cc1cnc(CN(Cc2ccc(-c3ccc(CNCCc4ccc(S(C)(=O)=O)cc4)cn3)cc2)C(=O)c2ccc([N+](=O)[O-])c(C)c2)cn1", "note": "[TCMDC-141520]", "% Inhibition": 64.44}, {"smiles": "Cc1cc(NCCC(=O)NCc2cccc(F)c2)nc(Nc2ccccc2)n1", "note": "[TCMDC-134730]", "% Inhibition": 9.488}, {"smiles": "CC(=O)Nc1ccc(C(=O)Nc2ccc(-c3cccc(-c4nc5ccccc5[nH]4)c3)cc2)cn1", "note": "[TCMDC-136819]", "% Inhibition": -15.84}, {"smiles": "Cc1cc(N2CCCC2)nc(Nc2ccc(NC(=O)C(C)Oc3ccccc3)cc2)n1", "note": "(stereo not drawn) [TCMDC-124968]", "% Inhibition": 18.82}, {"smiles": "CC(=O)Nc1nc(C(=O)Nc2ccc(-c3ccc(-c4nc5ccc(F)cc5[nH]4)cc3)cc2)cs1", "note": "[TCMDC-136779]", "% Inhibition": 1.328}, {"smiles": "Clc1ccc(CNc2ccnc(NCCc3coc4ccccc34)n2)c(Cl)c1", "note": "[TCMDC-135113]", "% Inhibition": 37.58}, {"smiles": "CN1CCN(c2ccnc3ccc(NC(=O)Nc4cccc5c(C#N)cccc45)cc23)CC1", "note": "[TCMDC-139344]", "% Inhibition": -1.771}, {"smiles": "CCc1cccc(OCCCON2C(N)=NC(N)=NC2(C)C)c1", "note": "[TCMDC-131306]", "% Inhibition": 2.586}, {"smiles": "CN(C)CC(=O)NCC(NCCCNc1cc(=O)c2ccccc2[nH]1)c1cc(Br)cc(Br)c1", "note": "(stereo not drawn) [TCMDC-140314]", "% Inhibition": -36.64}, {"smiles": "COc1ccc2cc(-c3nc(-c4c(Cl)cccc4Cl)[nH]c3-c3ccnc(NCCCN4CCN(C)CC4)c3)ccc2c1", "note": "[TCMDC-141250]", "% Inhibition": 55.44}, {"smiles": "Cc1cc(Nc2cccc(C(F)(F)F)c2)nc2ccc(NC(=O)c3ccc(=O)[nH]c3)cc12", "note": "[TCMDC-125286]", "% Inhibition": -51.61}, {"smiles": "CC(C)(CNCc1ccc(Cl)c(Cl)c1)c1nc(-c2ccc(Cl)c(O)c2)c(-c2ccncc2)[nH]1", "note": "[TCMDC-140688]", "% Inhibition": 78.8}, {"smiles": "O=C(NC1CCN(CCN2CCC(c3cn(CCO)c4ccccc34)CC2)CC1)c1ccc(-c2ccc(C(F)(F)F)cc2)cc1", "note": "[TCMDC-138871]", "% Inhibition": 111.6}, {"smiles": "CO/C(=C\\C=C\\c1cc2cc(Cl)c(Cl)cc2[nH]1)C(=O)N[C@H]1CN2CCC1CC2", "note": "[TCMDC-139095]", "% Inhibition": -57.18}, {"smiles": "c1ccc(CN2CCC(NCc3ccccc3-c3cccc(CNC4CCCC4)c3)CC2)cc1", "note": "[TCMDC-140472]", "% Inhibition": 106.9}, {"smiles": "COc1cccc(Nc2nc(N)c3ccccc3n2)c1.Cl", "note": "[TCMDC-123746]", "% Inhibition": 24.77}, {"smiles": "CN1CCCC1CCNc1ncc2c(-c3ccc(NC(=O)Nc4cc(C(F)(F)F)ccc4F)cc3)nn(C)c2n1", "note": "(stereo not drawn) [TCMDC-141584]", "% Inhibition": 59.4}, {"smiles": "Cc1cc(C)cc(N2C(N)=NC(N)=NC2(C)C)c1", "note": "[TCMDC-137927]", "% Inhibition": 10.77}, {"smiles": "O=C(Cc1ccccc1)NC1CCN(c2ccnc3cc(Cl)ccc23)C1", "note": "(stereo not drawn) [TCMDC-133663]", "% Inhibition": -4.28}, {"smiles": "Cc1nc(-c2nc(NCCc3c(C)noc3C)ncc2-c2ccsc2)sc1C", "note": "[TCMDC-125357]", "% Inhibition": 20.64}, {"smiles": "NCC1CCCN1Cc1ccc(-c2ccc(-c3nc4ccccc4[nH]3)s2)cc1", "note": "(stereo not drawn) [TCMDC-132988]", "% Inhibition": 37.26}, {"smiles": "CC(C)c1ccc(CN2CCC(CNC(=O)c3cc(-c4ccc(N(C)C)cc4)cs3)C2)cc1", "note": "(stereo not drawn) [TCMDC-134440]", "% Inhibition": 77.06}, {"smiles": "Cc1nnc(-c2ccc3ccccc3c2)c2cn(-c3cccc([N+](=O)[O-])c3)nc12", "note": "[TCMDC-138592]", "% Inhibition": 4.043}, {"smiles": "COc1ccccc1C1CC(c2ccc(C)cc2)=NN1C(=O)c1ccccc1", "note": "(stereo not drawn) [TCMDC-123887]", "% Inhibition": 21.23}, {"smiles": "O=C(Nc1cccc(F)c1)N(Cc1ccc(-c2ccc(CN3CCNCC3)cc2)cc1)C1CCN(Cc2ccccc2)CC1", "note": "[TCMDC-139654]", "% Inhibition": 96.89}, {"smiles": "CCCNc1ccc(-c2cc(C(N)=O)c3[nH]cc(C4CCN(S(=O)(=O)CC)CC4)c3c2)cn1", "note": "[TCMDC-136721]", "% Inhibition": 8.74}, {"smiles": "COc1cccc(-c2cccc(NC(=O)C3CCN(Cc4ccc(O)cc4)CC3)c2)c1", "note": "[TCMDC-124692]", "% Inhibition": 72.66}, {"smiles": "Cc1ccc(Nc2nc(-c3ccccn3)cs2)nc1", "note": "[TCMDC-125854]", "% Inhibition": 98.08}, {"smiles": "O=C(Nc1ccc(OC2CCN(Cc3ccccc3)CC2)c(Cl)c1)c1ccco1", "note": "[TCMDC-133966]", "% Inhibition": 63.08}, {"smiles": "CN1CCN(CCCN(Cc2cccc(-c3cccc(CNC4CCCC4)c3)c2)C(=O)/C=C/c2ccccc2)CC1", "note": "[TCMDC-140543]", "% Inhibition": 105.2}, {"smiles": "C=CC(C)C1OC(=O)c2cc(OC)cc(OC)c21", "note": "(stereo not drawn) [TCMDC-138676]", "% Inhibition": 102.9}, {"smiles": "c1ccc(CSC2=NNC(c3ccccn3)S2)cc1", "note": "(stereo not drawn) [TCMDC-123769]", "% Inhibition": 99.43}, {"smiles": "CC(C)n1c(C(C)(C)C)cc2c3c(N)nc(N)nc3ccc21", "note": "[TCMDC-137311]", "% Inhibition": 32.82}, {"smiles": "COc1ccc2[nH]c3ccccc3c(=O)c2c1", "note": "[TCMDC-123948]", "% Inhibition": 14.64}, {"smiles": "CC(=NN=C(N)N)c1ccc2c(c1)Cc1ccccc1-2", "note": "[TCMDC-137666]", "% Inhibition": 27.22}, {"smiles": "CC(Cc1ccc(OCCOc2ccccc2)cc1)NCC(O)c1cccc(C(F)(F)F)c1", "note": "(stereo not drawn) [TCMDC-131510]", "% Inhibition": 16.36}, {"smiles": "COc1ccc(CN2CCC(NCc3cccc(C(F)(F)F)c3)CC2)cc1", "note": "[TCMDC-141652]", "% Inhibition": 21.67}, {"smiles": "COc1cc2nc(N3CC(C)N(C(=O)Cc4ccc(-c5ccccc5)cc4)C(C)C3)nc(N)c2cc1OC", "note": "(stereo not drawn) [TCMDC-138153]", "% Inhibition": 71.85}, {"smiles": "COc1ccc(C(=O)O)cc1OCc1ccccc1", "note": "[TCMDC-125534]", "% Inhibition": 4.056}, {"smiles": "Cc1cccc2nc(-c3ccc(-c4cccc(CNCCNC(=O)c5ccnn5C)c4)cc3)[nH]c12.O=C(O)C(F)(F)F", "note": "[TCMDC-133011]", "% Inhibition": 85.89}, {"smiles": "NC(=O)c1ccsc1NC(=O)CNC(c1ccccc1)c1ccc(Cl)cc1", "note": "(stereo not drawn) [TCMDC-125330]", "% Inhibition": 14.63}, {"smiles": "c1ccc(Oc2ccc(Nc3ccnc4cc(-c5ccc(CNCCN6CCOCC6)o5)ccc34)cc2)cc1", "note": "[TCMDC-138398]", "% Inhibition": 12.11}, {"smiles": "Oc1cc(Nc2ccnc3cc(-c4cccc(CN5CCCCC5)c4)ccc23)c(F)cc1Cl", "note": "[TCMDC-138433]", "% Inhibition": 38.27}, {"smiles": "Nc1nnc(-c2ccc(Cl)c(Br)c2)c(N)n1", "note": "[TCMDC-137285]", "% Inhibition": -16.33}, {"smiles": "O=[N+]([O-])c1cccc(CNC2CCN(Cc3ccc(C(F)(F)F)cc3)CC2)c1", "note": "[TCMDC-141204]", "% Inhibition": -3.032}, {"smiles": "Cc1cccc2[nH]c(-c3ccc(-c4ccc(NC(=O)C(=O)c5cccn5C)cc4)cc3)nc12", "note": "[TCMDC-136908]", "% Inhibition": 78.98}]}]}
